In PubChem BioAssay one finds outcome and inhibition data, which are given here for 14 compounds.

For some assays here: Results with a measured potency or affinity are listed apart. Calls of active or inactive are those of the source.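 Rule for the calls, unless noted: active = primary screen hit whose fluorescence ratio, in both repeats, exceeds the weak agonist control mean by 3 SD; inactive = the rest.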

Assay [1] has as its system TRPC4 beta (transient receptor potential cation channel C4), mouse. The experiment in a line: TRPC4 cation channel opening, retest – cell-based, Fluo4 calcium, HEK293 TRPC4beta/mu-opioid, duplicates, 10 µM, confirmation (AID 2426;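 active = fluorescence ratio normalized to control raised more than 50% in primary screen plus both repeat runs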). The note with it: Fluo4 calcium fluorescence, at 10 µM; hits give high values.
Assay [2] has as its system transient receptor potential cation channel C4 beta (TRPC4), mouse. The experiment in a line: TRPC4 cation channel opening, second retest – cell-based, second round, Fluo4, HEK293 TRPC4beta/mu-opioid, 1 µM, confirmation (AID 2461;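 active = primary screen active and over 50% activation in each of two duplicate runs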). The settings on record: Fluo4 calcium fluorescence, at 1 µM; hits give high values.
The test system of assay [3] is TRPC4 (transient receptor potential cation channel C4 beta), mouse. Briefly: potentiation of DAMGO EC20 TRPC4 response – cell-based, second round, Fluo-4, HEK293 TRPC4beta/mu-opioid, 1 µM, confirmation (AID 2554). The note with it: DAMGO EC20, Fluo-4 calcium flux, at 1 µM; hits give high values.
Assay [4] concerns TRPC4 beta (transient receptor potential cation channel C4), mouse. Briefly: potentiation of DAMGO EC20 TRPC4 response – cell-based, Fluo-4, HEK293 TRPC4beta/mu-opioid, confirmation (AID 2555;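 active = primary screen hit whose calcium fluorescence ratio, in both repeats, exceeds the weak agonist control mean by 3 SD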). The note with it: DAMGO EC20, Fluo-4 calcium flux, at 10 µM; hits give high values.
The target of assay [5] is Short transient receptor potential channel 4 (Mus musculus) (UniProt Q9QUQ5). The experiment in a line: blockers of DAMGO-evoked TRPC4 calcium flux – cell-based, Fluo4, HEK293 TRPC4beta/mu-opioid, confirmation (AID 2636;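 active = calcium signal cut by more than 3 SD below the full-agonist control yet still positive, in both repeats and the earlier primary screen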). The note with it: at 10 µM; hits give high values.
Short transient receptor potential channel 4 (Mus musculus), sequence (Q9QUQ5 whole entry, looked up): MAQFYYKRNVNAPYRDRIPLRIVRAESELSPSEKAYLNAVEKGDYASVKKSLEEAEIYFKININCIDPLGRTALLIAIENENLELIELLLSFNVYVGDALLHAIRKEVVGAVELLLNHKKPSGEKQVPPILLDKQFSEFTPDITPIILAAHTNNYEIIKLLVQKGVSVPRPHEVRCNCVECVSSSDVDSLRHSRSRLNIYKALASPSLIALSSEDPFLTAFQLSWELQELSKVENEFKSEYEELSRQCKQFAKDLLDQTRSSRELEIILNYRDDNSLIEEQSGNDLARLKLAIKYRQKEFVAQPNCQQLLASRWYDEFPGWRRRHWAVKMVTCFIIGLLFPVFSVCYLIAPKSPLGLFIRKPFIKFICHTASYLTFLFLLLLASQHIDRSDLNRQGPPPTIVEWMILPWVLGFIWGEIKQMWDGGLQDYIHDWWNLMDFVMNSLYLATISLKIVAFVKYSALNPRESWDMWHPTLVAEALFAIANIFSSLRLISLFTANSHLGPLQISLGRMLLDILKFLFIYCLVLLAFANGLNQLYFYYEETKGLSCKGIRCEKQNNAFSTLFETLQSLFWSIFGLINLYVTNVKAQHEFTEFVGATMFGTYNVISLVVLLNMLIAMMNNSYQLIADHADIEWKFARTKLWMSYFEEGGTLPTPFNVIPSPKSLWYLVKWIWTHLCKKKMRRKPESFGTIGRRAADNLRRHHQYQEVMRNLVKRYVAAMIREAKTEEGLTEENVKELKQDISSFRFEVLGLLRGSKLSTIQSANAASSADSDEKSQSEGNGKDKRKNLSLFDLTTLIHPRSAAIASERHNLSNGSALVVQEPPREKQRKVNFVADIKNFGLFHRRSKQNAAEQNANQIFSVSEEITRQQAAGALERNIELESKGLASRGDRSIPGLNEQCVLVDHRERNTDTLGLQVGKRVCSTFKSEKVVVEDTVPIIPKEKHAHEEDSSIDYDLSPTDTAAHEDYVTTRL
Assay [6] has the same target. Briefly: blockers of DAMGO-evoked TRPC4 calcium flux – cell-based, second round, Fluo4, HEK293 TRPC4beta/mu-opioid, 1 µM, confirmation (AID 2637;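 active = calcium signal ratio cut to more than 3 SD under the fully stimulated control mean yet still positive, in both repeats and the primary screen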;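 for inhibition: percent of integrated ratio relative to wells lacking test compound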). The note with it: at 1 µM; hits give high values.
The target is the same in assay [7]. Briefly: calcium entry via TRPC4 opening agents – cell-based, HEK293 TRPC4/mu-opioid, Fluo-4 calcium, dose response (AID 434937;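 active = primary screen activator hit with a dose response curve and TRPC4 channel activation at any tested dose; inactive = no activation, no dose response, or not a primary hit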).
Assay [8] shares this target. The experiment in a line: potentiation of DAMGO-evoked TRPC4 calcium signal – cell-based, HEK293 TRPC4/mu-opioid, Fluo-4 calcium, EC20 DAMGO, dose response (AID 434941;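 active = earlier screen potentiator hit that boosts the TRPC4 ion channel at some dose, with a dose response; inactive = no potentiation, no dose response, or not a prior hit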;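 note: calcium entry triggered by an EC20 dose of DAMGO at the co-expressed mu-opioid receptor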).
The target of assay [9] is Short transient receptor potential channel 6 (Mus musculus) (UniProt Q61143). Briefly: TRPC6 blockade by TRPC4 inhibitor hits – cell-based, HEK293, membrane potential dye, duplicate, selectivity assay for TRPC4 inhibitor project, confirmation (AID 434948;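 active = active in primary screen and both duplicates, each dropping signal beyond three positive-control SD with fluorescence still positive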). The note with it: HEK293 TRPC6, membrane potential dye fluorescence, at 10 µM, stimulated with maximal-effect acetylcholine; hits give high values.
Short transient receptor potential channel 6 (Mus musculus), sequence (Q61143 whole entry, looked up): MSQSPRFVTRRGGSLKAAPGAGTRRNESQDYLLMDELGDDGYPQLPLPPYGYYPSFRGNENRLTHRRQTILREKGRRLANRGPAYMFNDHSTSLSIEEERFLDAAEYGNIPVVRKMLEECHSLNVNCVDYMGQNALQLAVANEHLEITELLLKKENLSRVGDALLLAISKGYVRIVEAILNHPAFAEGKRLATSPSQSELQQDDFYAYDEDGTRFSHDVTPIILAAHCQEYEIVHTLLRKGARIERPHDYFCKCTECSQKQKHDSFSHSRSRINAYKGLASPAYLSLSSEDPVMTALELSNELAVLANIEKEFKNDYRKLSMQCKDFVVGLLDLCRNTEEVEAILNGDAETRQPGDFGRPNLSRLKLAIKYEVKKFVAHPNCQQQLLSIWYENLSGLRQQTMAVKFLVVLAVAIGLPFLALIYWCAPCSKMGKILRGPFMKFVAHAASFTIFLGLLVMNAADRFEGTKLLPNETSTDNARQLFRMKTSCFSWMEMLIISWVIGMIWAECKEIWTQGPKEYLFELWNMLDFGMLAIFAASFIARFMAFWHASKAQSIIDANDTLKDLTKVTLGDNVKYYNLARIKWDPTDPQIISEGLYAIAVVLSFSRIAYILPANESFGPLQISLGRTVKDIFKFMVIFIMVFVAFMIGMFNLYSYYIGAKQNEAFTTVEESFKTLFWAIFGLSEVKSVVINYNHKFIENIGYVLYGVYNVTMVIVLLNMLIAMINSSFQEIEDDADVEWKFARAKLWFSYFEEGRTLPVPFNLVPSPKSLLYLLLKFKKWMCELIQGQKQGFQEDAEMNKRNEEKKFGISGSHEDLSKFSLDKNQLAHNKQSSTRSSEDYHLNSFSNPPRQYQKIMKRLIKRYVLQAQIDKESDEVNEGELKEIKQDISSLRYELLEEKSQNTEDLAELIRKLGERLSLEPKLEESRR

For assay [10] the target is unchanged. The experiment in a line: TRPC6 opening by TRPC4 activator hits – cell-based, HEK293, membrane potential dye, duplicate, selectivity assay for TRPC4 activator project, confirmation (AID 434950;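 active = membrane potential signal rise above negative control mean plus 3 SD in both duplicates, also active in the earlier TRPC4 screen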). The note with it: HEK293 TRPC6, membrane potential fluorescence, at 10 µM; activation: hits give high values; outcome: activation.
The target is the same in assay [11]. The experiment in a line: positive modulators of mouse TRPC6 channel – HEK293 cells, membrane potential dye, duplicate, selectivity assay for TRPC4 potentiator project, confirmation (AID 434952;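 active = compound raising the membrane signal above positive-control mean plus 3 SD in both repeats, and a primary screen hit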). The note with it: HEK293 TRPC6, membrane potential dye fluorescence, at 10 µM, maximal acetylcholine added after compound; hits give high values.
In assay [12] the target is Short transient receptor potential channel 4 (Mus musculus) (UniProt Q9QUQ5). Briefly: calcium flux activators in TRPC4/5HT1a cells, counter-screen for TRPC4 activator project, cell-based, second counter screen, HEK293 TRPC4/5HT1a, Fluo-4 (AID 434977;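 active = calcium signal rise above buffer-control mean plus 5 SD in both duplicates, and also a hit in the primary screen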). The settings on record: Fluo-4 calcium flux, at 10 µM; hits give high values.
The nature of assay [13]: serotonin-gated TRPC4 signal block – cell-based, second counter screen, HEK293 TRPC4/5HT1a, Fluo-4, counter-screen for TRPC4 inhibitor project, confirmation (AID 434978;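 active = primary screen active whose calcium signal fell more than 3 SD beyond the full-serotonin control mean in both duplicate plates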;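 for outcome: serotonin given first at submaximal then at maximal dose after compound preincubation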). The note with it: Fluo-4 calcium flux, at 10 µM, serotonin added to trigger calcium flux; hits give high values.
The subject of assay [14] is TRPC4 (mouse), co-expressed with 5HT1a in HEK293. The experiment in a line: enhancement of serotonin-evoked TRPC4 response – cell-based, second counter screen, HEK293 TRPC4/5HT1a, Fluo-4, counter-screen for TRPC4 potentiator project, confirmation (AID 434979;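 active = signal rise over 3 SD above mean of control wells given weak agonist, in both repeats and first screen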). The note with it: Fluo-4 calcium flux, at 10 µM, serotonin added at its EC20 dose; hits give high values.
The nature of assay [15]: nonspecific calcium rise without TRPC4 – cell-based, HEK293 mu-opioid receptor line, counter-screen for TRPC4 activator project, confirmation (AID 449723;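 active = hit in primary screen, with calcium signal over 5 SD above buffer well mean in both duplicates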;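 note: counter screen cells carry the mu-opioid receptor alone and lack TRPC4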). The note with it: HEK293 mu-opioid cells, Fluo-4 calcium fluorescence, at 10 µM; hits give high values.
The nature of assay [16]: nonspecific potentiation of DAMGO calcium response – cell-based, HEK293 mu-opioid receptor line, counter-screen for TRPC4 allosteric potentiator project, confirmation (AID 449724;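 active = calcium signal rise more than 3 SD above the low-dose agonist control mean, in both duplicate plates and the primary screen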;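 note: HEK293 cells carrying mu-opioid receptor only with no TRPC4 channel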). The settings on record: HEK293 mu-opioid receptor cells, Fluo-4 calcium flux, at 10 µM, compound added before EC20 DAMGO stimulus; hits give high values.

In the case of `COc1ccc(Nc2nc(N)c3ccccc3n2)c(OC)c1`, the result in assay [1], in assay [2], in assay [3], in assay [4], in assay [6] and in [7] was inactive. The result in assay [8], in assay [9], in assay [10], in assay [11], in assay [12] and in [14] was inactive. Also, the outcome in assay [15] and in assay [16] was inactive. The values for the inhibition in [5] and in assay [13] were 93% (active) and 26.1% (active), respectively.
Take `Cc1cc(N2CCC(C)CC2)nc2cccc(O)c12`: the result in [1], in assay [2], in assay [3], in assay [4], in assay [7] and in assay [8] was inactive. The compound was called inactive in [10], in [11], in [12], in assay [13], in assay [14] and in [15]. The result in assay [16] was inactive. Moreover, the inhibition in assay [5] is 95% (active); in assay [6], 83% (active); in [9], 59% (active).
In the case of `CCN(CC)C(=O)C1CCCN(Cc2cccc(Oc3ccccc3)c2)C1` (centres undefined), the outcome in assay [1], in assay [2], in assay [3], in assay [4], in [7] and in [8] was inactive. Also, the compound was classed as inactive in [9], in assay [10], in assay [11], in [12], in [14] and in assay [15]. For the same compound, the outcome in [16] was inactive. The inhibition was 93% (active) in assay [5], 53% (active) in assay [6] and 25.7% (active) in assay [13].
For the compound `COc1ccccc1N1CCc2c(C)nc3c(OC)cccc3c21`, the result in assay [1], in assay [2], in assay [3], in assay [4], in [7] and in assay [8] was inactive. The outcome in [10], in assay [11], in assay [12], in assay [14], in assay [15] and in assay [16] was inactive. In addition, the inhibition in assay [5] is 92% (active); in assay [6] it was 44% (active); in assay [9] it was 29% (active); in assay [13], 16.3% (active).
Consider `CCOC(=O)C1(CC2CC2)CCN(Cc2cc(Cl)c(O)c(OC)c2)CC1`, for which the result in assay [1], in [2], in assay [3], in assay [4], in assay [6] and in assay [7] was inactive. Moreover, the outcome in assay [8], in [9], in [10], in assay [11], in [12] and in [13] was inactive. Also, the outcome in assay [14], in assay [15] and in [16] was inactive. Moreover, the inhibition in assay [5] is 71% (active).
On to `CCOc1ccccc1CN1CCC(n2nccc2NC(=O)CCc2ccccc2)CC1`, for which the outcome in [1], in assay [2], in assay [3], in assay [4], in assay [7] and in assay [8] was inactive. The compound was called inactive in [9], in assay [10], in assay [11], in assay [12], in [13] and in [14]. The outcome in [15] and in assay [16] was inactive. In addition, the figures for the inhibition in assay [5] and in assay [6] were 97% (active) and 69% (active), respectively.
As for `c1ccc2c(c1)nnn2-c1ncnc2sc3c(c12)CCCC3`, the outcome in [1], in assay [2], in assay [3], in assay [4], in [6] and in [7] was inactive. The result in assay [8], in [9], in assay [10], in [11], in assay [12] and in assay [14] was inactive. The result in assay [15] and in assay [16] was inactive. The inhibition in assay [5] is 71% (active); in assay [13], 21.8% (active).
Regarding `COc1ccc(Cn2nnnc2C(c2cc3cc(C)ccc3[nH]c2=O)N2CCN(C)CC2)cc1` (centres undefined), the outcome in [1], in assay [2], in assay [3], in assay [4], in assay [6] and in assay [7] was inactive. Moreover, the outcome in assay [8], in assay [9], in [10], in assay [11], in [12] and in assay [13] was inactive. For the same compound, the result in assay [14], in [15] and in assay [16] was inactive. Also, the inhibition in [5] was 83% (active).
`COC(=O)c1ccc(Nc2cc(C)nc3ccccc23)cc1`: the result in assay [1], in assay [2], in assay [3], in [4], in [6] and in assay [7] was inactive. The result in [8], in assay [10], in assay [11], in assay [12], in [14] and in assay [15] was inactive. Also, the outcome in assay [16] was inactive. In addition, the results for the inhibition in assay [5], in [9] and in assay [13] were 98% (active), 50% (active) and 19.9% (active), respectively.
As to `CNc1nc(NCc2ccccc2)c2ccccc2n1`, the result in [1], in assay [2], in assay [3], in [4], in assay [5] and in assay [7] was inactive. The result in assay [8], in [10], in assay [11], in assay [12], in assay [14] and in [15] was inactive. Besides, in assay [16], the outcome was inactive. Also, the inhibition in assay [6] is 69% (active); in assay [9], 50.5% (active); in assay [13], 26.9% (active).
Take `CC(=O)OCCCN1C(=O)c2cccc3cc(Br)cc(c23)C1=O`: the outcome in assay [1], in assay [2], in assay [3], in assay [4], in [7] and in [8] was inactive. Further, the result in [9], in assay [10], in assay [11], in assay [12], in assay [14] and in [15] was inactive. For the same compound, the result in assay [16] was inactive. Moreover, the inhibition was 96% (active) in assay [5], 55% (active) in assay [6] and 14.5% (active) in assay [13].
With `COc1ccc(C(Nc2ccccn2)c2c(NC(=O)c3ccco3)sc(C)c2C)cc1OC` (centres undefined), the outcome in assay [1], in assay [2], in assay [3], in [4], in assay [7] and in assay [8] was inactive. In addition, the compound was called inactive in [9], in [10], in [11], in assay [12], in assay [13] and in assay [14]. Further, the outcome in [15] and in assay [16] was inactive. Also, the inhibition in assay [5] is 78% (active); in assay [6], 38% (active).
As for `Cc1ccccc1C(=O)NC1CC2CCC(C1)N2Cc1ccccc1` (centres undefined), the outcome in [1], in assay [2], in assay [3], in [4], in assay [7] and in assay [8] was inactive. For the same compound, the outcome in assay [9], in [10], in [11], in [12], in assay [14] and in [15] was inactive. Further, in assay [16], the outcome was inactive. For the same compound, the inhibition in assay [5] is 68% (active); in assay [6], 47% (active); in assay [13], 43.3% (active).
As to `COC(=O)c1cccc2c1-c1ccccc1/C2=N/O`, the result in assay [1], in [2], in assay [3], in [4], in [7] and in assay [8] was inactive. Further, the compound was called inactive in assay [9], in assay [10], in [11], in assay [12], in [14] and in assay [15]. For the same compound, the outcome in assay [16] was inactive. Moreover, the inhibition in [5] was 81% (active); in assay [6] it was 43% (active); in [13], 27.9% (active).
